High-throughput results from PubChem BioAssay.
3T3 cytotox: kills NIH 3T3 cells; NIH 3T3 viability, CellTiter-Glo ATP luminescence, 48-72 h; Potency, µM (titrated, usually from 96.7 µM), actives largely listed as inhibitors; 94,000 compounds, 4.3% hits; note: nearly all actives have a fitted effect of over 55% in size
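Mouse fibroblast NIH 3T3 cells, 400 per well, received compound via pintool and were incubated for 48 or 72 hr prior to CellTiter-Glo ATP luminescence measurement.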
HEK293 tox: kills HEK 293 cells; HEK 293 viability, ATP luminescence (CellTiter-Glo), 48-72 h; Potency, µM (series often up to 115 µM), usual class: inhibitors; 94,000 compounds, 6.6% hits; AID 1345083; note: nearly all actives have a fitted effect of over 60% in size
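qHTS cytotoxicity; HEK 293, 250 cells/well; compound pinned; 48 or 72 hr, 37 degree Celsius, 5% CO2, 95% humidity; CellTiter-Glo, 10 min RT; luminescence (ATP).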
GPT2 inhibitor: blocks human glutamate pyruvate transaminase 2; Q8TD30; Recombinant GPT2, coupled pyruvate oxidase/HRP Amplex Red fluorescence; Potency, µM (doses to about 57.7 µM), most hits filed as inhibitors; 100,000 compounds, 0.25% hits; note: nearly all actives have a fitted effect of over 60% in size
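Inhibition is scored from Amplex Red fluorescence generated when pyruvate oxidase and HRP act on pyruvate released by GPT2. Reactions contain 10ng/uL enzyme, 250uM a-KG and 2mM L-alanine and run 30 min at room temperature.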
Luciferase inh: Photinus pyralis luciferase inhibition; P08659; purified P. pyralis luciferase, luminescence, biochemical; Potency, µM (top dose mostly 115 µM), most hits filed as inhibitors; 76,000 compounds, 2.5% hits; note: nearly all actives have a fitted effect of over 65% in size
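Purified P. pyralis luciferase (10nM final) in 50mM Tris acetate pH 7.5, 10mM Mg acetate, 0.01% Tween-20, 0.05% BSA with 10uM D-luciferin and 10uM ATP. Compounds titrated qHTS. Luminescence imaged on CCD.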
NPR1 antag: human Npr1 receptor antagonism | P16066 | HEK293 hNpr1 GloSensor cGMP, ANP-stimulated luminescence | Potency, µM (titrated, usually from 46.3 µM), most hits filed as inhibitors | 76,000 compounds, 1.6% hits | AID 1347048; calls by dose curve; note: nearly all actives have a fitted effect of over 60% in size
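HEK293 cells stably expressing human Npr1 and cGMP GloSensor pGS-40F, loaded 2 h with 2% GloSensor reagent, given compound 30 min at room temperature. Luminescence read before and 20 min after 0.1 nM hNppA.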
Npr1 antag conf: hNpr1 antagonism, confirmation assay. 1,400 compounds, 76% hits. Potency, µM (series often up to 57.6 µM), actives largely listed as inhibitors. HEK293 hNpr1 cGMP GloSensor luminescence, ANP-stimulated. shares compounds with NPR1 antag; calls by dose curve; note: nearly all actives have a fitted effect of over 70% in size
Npr2 selectivity: hNpr2 antagonism, selectivity versus Npr1; shares compounds with NPR1 antag; HEK293 hNpr2 GloSensor cGMP luminescence, CNP-stimulated; Potency, µM (titrated, usually from 57.6 µM), hits mostly inhibitors; 1,400 compounds, 67% hits; AID 1347046; calls by dose curve; note: nearly all actives have a fitted effect of over 70% in size
Target sequence (P20594 whole entry, looked up): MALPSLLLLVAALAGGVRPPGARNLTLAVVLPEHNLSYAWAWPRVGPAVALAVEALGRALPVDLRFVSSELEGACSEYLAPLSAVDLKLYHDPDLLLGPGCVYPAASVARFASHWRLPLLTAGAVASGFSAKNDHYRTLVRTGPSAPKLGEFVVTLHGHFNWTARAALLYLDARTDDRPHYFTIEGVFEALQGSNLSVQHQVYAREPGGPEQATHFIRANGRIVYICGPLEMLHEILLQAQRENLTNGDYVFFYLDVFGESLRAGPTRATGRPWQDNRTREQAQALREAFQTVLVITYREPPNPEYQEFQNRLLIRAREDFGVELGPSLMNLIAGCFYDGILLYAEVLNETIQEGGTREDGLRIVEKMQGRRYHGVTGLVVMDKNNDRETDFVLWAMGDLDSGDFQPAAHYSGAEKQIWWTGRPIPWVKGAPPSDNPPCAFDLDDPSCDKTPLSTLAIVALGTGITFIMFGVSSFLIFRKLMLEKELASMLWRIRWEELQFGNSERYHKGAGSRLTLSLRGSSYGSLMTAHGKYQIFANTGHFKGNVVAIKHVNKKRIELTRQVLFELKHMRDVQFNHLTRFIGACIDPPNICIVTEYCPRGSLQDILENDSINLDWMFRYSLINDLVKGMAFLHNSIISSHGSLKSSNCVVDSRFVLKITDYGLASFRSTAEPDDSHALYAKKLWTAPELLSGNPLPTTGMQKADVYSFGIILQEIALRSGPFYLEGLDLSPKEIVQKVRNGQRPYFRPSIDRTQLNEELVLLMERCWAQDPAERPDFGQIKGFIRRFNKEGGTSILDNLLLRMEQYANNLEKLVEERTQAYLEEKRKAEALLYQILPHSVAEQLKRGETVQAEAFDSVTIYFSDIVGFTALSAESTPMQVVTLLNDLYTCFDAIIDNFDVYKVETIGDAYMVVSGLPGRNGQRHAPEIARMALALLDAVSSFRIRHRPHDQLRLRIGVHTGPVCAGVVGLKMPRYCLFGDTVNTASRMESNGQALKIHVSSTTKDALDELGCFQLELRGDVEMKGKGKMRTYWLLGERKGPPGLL
FLuc inh counter: inhibits firefly luciferase, false Npr1 antagonist flag | shares compounds with NPR1 antag | purified FLuc enzyme, luminescence, Km substrate | Potency, µM (highest dose often 57.6 µM), most hits filed as inhibitors | 1,400 compounds, 0.7% hits
GloSensor cGMP: control cell line activity, Npr1 antagonist counter-screen. HEK293 GloSensor cGMP, SNP-stimulated, luminescence. shares compounds with NPR1 antag. 1,400 compounds, 69% hits. AID 1347051. Potency, µM (series often up to 57.6 µM), most hits filed as inhibitors; calls by dose curve; note: nearly all actives have a fitted effect of over 70% in size
Numbers stand for hits; n = inactive; u = inconclusive; x = no result shown. Only some compounds are listed: those with a hit (about 10% of all), similar ones and a draw of the others. Unless noted, calls come from the whole dose curve; as a rule, active = well fitted curve in the direction sought with a large enough effect; inconclusive = small, poorly fitted or top-dose-only effect, or another doubt; inactive = no such curve, though single readings can be large; an effect the other way counts as inactive or inconclusive.

SMILES	3T3 cytotox	HEK293 tox	GPT2 inhibitor	Luciferase inh	NPR1 antag	Npr1 antag conf	Npr2 selectivity	FLuc inh counter	GloSensor cGMP
COc1ccccc1NC(=O)Cn1c(-c2ccc(F)cc2)nc(C)cc1=O	n	u	n	n	n	x	x	x	x
O=S(=O)(c1ccccc1)N1CCCC(c2nc(CCOCC3CCCC3)no2)C1 (stereo not given)	n	u	n	n	n	u	u	n	u
C(=C\c1ccccc1)/CN1CCN(Cc2nc(COc3ccccc3)no2)CC1	u	u	n	n	n	u	n	n	u
Cc1noc2c(-c3cn[nH]c3)cc(-c3cccc(C(F)(F)F)c3)nc12	25.1µM	35.5µM	n	n	u	u	n	n	n
COCc1nc(-c2ccc(OC3CCN(C(=O)CCc4ccc(OC)cc4)C3)cc2)no1 (stereo not given)	u	u	n	n	14µM	27µM	27µM	n	u
c1ccc(CCCN[C@H]2CO[C@H]3[C@@H]2OC[C@@H]3n2cc(-c3ccccc3)nn2)cc1	u	u	n	n	10µM	16µM	20µM	n	16µM
COc1ccc(C(=O)N2CCC3(CC2)NC(=O)N(Cc2ccccc2)C3=O)cc1F	n	u	n	n	u	x	x	x	x
Cc1ccc(CN2CC(Oc3ccc(-c4noc(-c5cccnc5)n4)cc3)C2)o1	u	u	n	n	13µM	19µM	24µM	u	22µM
O=C(c1ccccc1)N1CCN(c2cc(-c3ccc(Cl)cc3)[nH]n2)CC1	u	u	n	n	u	u	u	n	u
COc1ccc(C(=O)N2CCN(c3cc(-c4ccc(Cl)cc4)[nH]n3)CC2)cc1F	u	u	n	n	11µM	14µM	19µM	n	11µM
CCCS(=O)(=O)N1CC(Oc2ccc(-c3noc(-c4cccnc4)n3)cc2)C1	u	u	n	n	14µM	19µM	17µM	n	15µM
COc1ccccc1Nc1ccnc(N2CCCC(C(=O)NCC(F)F)C2)n1 (stereo not given)	u	u	n	x	x	x	x	x	x
COCc1nc(-c2ccc(OC3CCN(Cc4ccc(C(F)(F)F)cc4)C3)cc2)no1 (stereo not given)	u	u	n	n	7.9µM	8.6µM	11µM	n	7.7µM
O=C1NN=C(c2cccnc2)C12CCN([S+](=O)([O-])c1cccc(C(F)(F)F)c1)CC2	u	u	u	n	u	21.7µM	21.7µM	n	24.3µM
CC(C)(C)C(=O)N[C@H]1CO[C@H]2[C@@H]1OC[C@@H]2Nc1nccc(-c2ccc(-c3ccccc3)cc2)n1	n	u	n	n	u	21.7µM	u	n	21.7µM
COCc1ccc2c(c1)c(OC(C)(C)C(=O)NCC1CC1)nn2Cc1ccccc1	u	u	n	n	n	x	x	x	x
CCOc1ccccc1CN1CCC2(CCN(Cc3ccc(F)cc3)CC2)Oc2ccccc21	u	n	n	n	n	x	x	x	x
CN(C)C/C=C/C(=O)Nc1cc2c(Nc3ccc(F)c(Cl)c3)ncnc2cc1OC1CCOC1 (stereo not given)	x	x	n	x	x	x	x	x	x
COC(=O)N1CCC2(CC1)CCN(Cc1cccs1)c1ccccc1O2	u	u	n	n	n	x	x	x	x
COc1cc(Cl)ccc1C(=O)N1CCC(Cc2nc(-c3ccc(F)cc3)no2)CC1	11.2µM	u	n	n	5.62µM	4.85µM	6.11µM	n	6.85µM
OC1CC(c2cc(N3CCN(c4nsc5ccccc45)CC3)ncn2)C1 (stereo not given)	17.8µM	11.2µM	n	n	1.58µM	2.73µM	3.06µM	n	2.43µM
O=C(c1ccccc1Br)N1CCN(c2cc(-c3ccc(Cl)cc3)[nH]n2)CC1	25µM	u	n	n	2.5µM	19µM	19µM	n	12µM
C[S+](=O)([O-])NCCn1ccc2cc(OC3CCN(c4ncc(F)cn4)CC3)cnc21	u	u	n	n	22.4µM	19.8µM	28µM	n	22.2µM
Cc1nn(-c2ccccc2)c2c1C(C(C)C)N(C1CCCN(C(=O)C3CCCC3)C1)C2=O (stereo not given)	n	n	x	x	x	x	x	x	x
O=C(c1ccc(Cl)cc1)N1CCN(c2cc(-c3ccc(Cl)cc3)[nH]n2)CC1	32µM	40µM	n	n	11µM	22µM	22µM	n	22µM
SMILES	3T3 cytotox	HEK293 tox	GPT2 inhibitor	Luciferase inh	NPR1 antag	Npr1 antag conf	Npr2 selectivity	FLuc inh counter	GloSensor cGMP
Cn1cc(-c2cccc(O)c2)c2nc(COc3ccc(Cl)cc3)cn2c1=O	u	32µM	n	n	35µM	40µM	u	n	35µM
O=C(CCc1ccccc1)N1CCC(c2nc(C3CCOCC3)no2)C1 (stereo not given)	n	n	n	n	n	n	n	n	n
COc1ccc(C(=O)Nc2ccc(-c3noc([C@@H]4CCCN4Cc4ccc(OC(F)(F)F)cc4)n3)cn2)cc1	u	u	n	n	11µM	12µM	11µM	n	11µM
Cc1cccc(OCCc2noc(C3CN(C(=O)CCc4ccccc4)C3)n2)c1	u	u	n	n	n	x	x	x	x
Cc1cccc(N2CCN(C(=O)CC3CCCCN(Cc4ccccc4)C3=O)CC2)c1 (stereo not given)	u	u	n	n	12.6µM	19.3µM	21.7µM	n	21.7µM
CC(=O)Nc1ccc(S(=O)(=O)N2C[C@@H]3C[C@H](C2)c2c(-c4ccc(Cl)cc4)ccc(=O)n2C3)cc1	n	n	n	n	n	x	x	x	x
Cc1ccccc1CNC(=O)c1ccc(CN2C(=O)NC3(CCOCC3)C2=O)cc1	n	n	n	n	n	x	x	x	x
O=C1N(C2CCNCC2)C(c2ccccc2)C12CCCCC2 (stereo not given)	n	u	n	n	n	x	x	x	x
Cc1cc(CNC(=O)c2ccc(S(N)(=O)=O)cc2)c2[nH]c(C)c(C)c2c1	n	n	n	n	n	x	x	x	x
CN1CC(=O)N(c2cccnc2)Cc2c1ncnc2N1CCC(O)CC1	n	n	n	n	n	x	x	x	x
CCOc1ccccc1C(=O)N1CCC(Cc2nc(-c3ccc(OC)cc3)no2)CC1	u	u	n	n	11.2µM	24.3µM	21.7µM	n	24.3µM
